Measured values as given in PubChem BioAssay AID1345085 (National Center for Advancing Translational Sciences (NCATS), 2018).
Results filed as inconclusive are left out. A call without a number means that no potency is given here. Active and inactive are the calls of the source. Calls come from the whole dose curve; as a rule, active = well fitted cell-killing curve with a large enough effect; inconclusive = small, poorly fitted or top-dose-only effect, or effect the other way; inactive = no such curve, though single readings can be large or run the other way.

test system: SW626; test: Confirmatory qHTS for gynecologic anti-cancer compounds from libraries of approved drugs and bioactive compounds; conditions: gynecologic cancer cell panel viability, ATPlite luminescence, 48 h; series mostly up to 57.6 µM; note: nearly all actives have a fitted effect of over 55% in size
How it was run: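 1,000 cells/well; 16 h pre-incubation 37 C, 5% CO2; pin-transferred cpd in DMSO, 11 conc (1:3), 57.5 uM–0.977 nM; 48 h; ATPlite, 15 min RT; luminescence → IC50.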
Potency is the fitted concentration of half-maximal effect.

Structure (SMILES)	Potency
Cn1cnc2c(F)c(Nc3ccc(Br)cc3Cl)c(C(=O)NOCCO)cc21	2.73 µM (active)
CC(Oc1ccc2[nH]nc(/C=C/c3cnn(CCO)c3)c2c1)c1c(Cl)cncc1Cl (stereo not drawn)	inactive
COc1ccc(CCC(=O)c2c(O)cc(O[C@@H]3O[C@H](CO)[C@@H](O)[C@H](O)[C@H]3O[C@@H]3O[C@@H](C)[C@H](O)[C@@H](O)[C@H]3O)cc2O)cc1O	inactive
CN[C@@H](C)C(=O)N[C@H]1CN(C(=O)CC(C)C)CC[C@H]2CC[C@@H](C(=O)NC(c3ccccc3)c3ccccc3)N2C1=O	inactive
CCOc1ccc(Nc2nc(-c3c(C)nc4ccccn34)cs2)cc1	inactive
Cc1ccc(C(=O)Nc2ccc(Oc3cc4cnn(C)c4cc3-c3cn[nH]c3)c(F)c2)c(=O)n1-c1ccc(F)cc1	4.32 µM (active)
CC(C)Oc1ccc(C(=O)NC(CNC(=O)CN(C)C)Cc2ccc(-c3cn4cccc(C(C)O)c4n3)cc2)cc1Cl (stereo not drawn)	inactive
O=C(O)C1(Cc2cccc(Nc3nccs3)n2)CCC(Oc2cccc(Cl)c2F)CC1 (stereo not drawn)	inactive
CC(C)(C(=O)NCC(F)(F)C(F)(F)F)C(=O)NC1C(=O)Nc2ccccc2-c2ccccc21 (stereo not drawn)	inactive
C[C@]12CCC(=O)C=C1[C@@H]1C[C@@H]1[C@H]1[C@@H]3[C@@H]4C[C@@H]4[C@@]4(CCC(=O)O4)[C@@]3(C)CC[C@@H]12	inactive
CN(Cc1cnc2nc(N)nc(N)c2n1)c1ccc(C(=O)N[C@@H](CCC(=O)O)C(=O)O)cc1	inactive
Cc1ccc(C(=O)N(CCCN)C(c2oc3cc(Cl)ccc3c(=O)c2Cc2ccccc2)C(C)C)cc1 (stereo not drawn)	24.3 µM (active)
CN1CCCC(n2nc(Cc3ccc(Cl)cc3)c3ccccc3c2=O)CC1 (stereo not drawn)	27.3 µM (active)
COC(=O)c1ccc2c(C(=Nc3ccc(N(C)C(=O)CN4CCN(C)CC4)cc3)c3ccccc3)c(O)[nH]c2c1	24.3 µM (active)
O=C(CCCCCCNC(=O)c1cnc(N(c2ccccc2)c2ccccc2)nc1)NO	7.69 µM (active)
O=C(O)c1ccc(Nc2ncc3c(n2)-c2ccc(Cl)cc2C(c2c(F)cccc2F)=NC3)cc1	inactive
S=c1nc[nH]c2nc[nH]c12	6.85 µM (active)

Structure (SMILES)	Potency
Oc1cn2c(n1)Nc1ccc(Cl)c(Cl)c1C2	inactive
COc1c(C)c2c(c(O)c1C/C=C(\C)CCC(=O)OCCN1CCOCC1)C(=O)OC2	inactive
COC(C(=O)N1Cc2[nH]nc(NC(=O)c3ccc(N4CCN(C)CC4)cc3)c2C1)c1ccccc1 (stereo not drawn)	inactive
CCN[C@H]1C[C@H](C)S(=O)(=O)c2sc(S(N)(=O)=O)cc21	inactive
COc1cc(N2CCC(N(C)C)CC2)ccc1Nc1ncc(Cl)c(Nc2ccccc2P(C)(C)=O)n1	3.85 µM (active)
O=C(Nc1cccnc1)N1CCC(Cc2cccc(Oc3ccc(C(F)(F)F)cn3)c2)CC1	inactive
CNC(=O)c1ccccc1Sc1ccc2c(/C=C/c3ccccn3)n[nH]c2c1	21.7 µM (active)
CN(C)CCC(CSc1ccccc1)Nc1ccc(S(=O)(=O)NC(=O)c2ccc(N3CCN(Cc4ccccc4-c4ccc(Cl)cc4)CC3)cc2)cc1[N+](=O)[O-] (stereo not drawn)	7.69 µM (active)
COc1cccc2c1C(=O)c1c(O)c3c(c(O)c1C2=O)C[C@@](O)(C(=O)CO)C[C@@H]3O[C@H]1C[C@H](N)[C@H](O[C@@H]2CCCCO2)[C@H](C)O1	7.69 µM (active)
CCCCN(CCCC)CC(O)c1cc(Cl)cc2c1-c1ccc(Cl)cc1/C2=C/c1ccc(Cl)cc1 (stereo not drawn)	inactive
Nc1ncnc2c1ncn2[C@@H]1O[C@H](CO)C[C@H]1O	inactive
COc1ccc2cc3[n+](cc2c1OC)CCc1cc2c(cc1-3)OCO2	inactive
CCN(CC)CCCC(C)Nc1c2ccc(Cl)cc2nc2ccc(OC)cc12 (stereo not drawn)	27.3 µM (active)
Cc1cc(Nc2cc(N3CCN(C)CC3)nc(/C=C/c3ccccc3)n2)n[nH]1	21.7 µM (active)
CC[C@]1(O)C[C@H]2CN(CCc3c([nH]c4ccccc34)[C@@](C(=O)OC)(c3cc4c(cc3OC)N(C=O)[C@H]3[C@@](O)(C(=O)OC)[C@H](OC(C)=O)[C@]5(CC)C=CCN6CC[C@]43[C@@H]65)C2)C1	inactive
NC(=O)c1cccc2cn(-c3ccc([C@@H]4CCCNC4)cc3)nc12	inactive
